Experimental findings from article PMC6792352, “Limited Chemical Structural Diversity Found to Modulate Thyroid Hormone Receptor in the Tox21 Chemical Library” (Environmental Health Perspectives, 2019) are described below.

SMILES strings stand for the structures. Structures can show the parent of a compound that is named as a salt.

The subject of this experiment is thyroid hormone receptor (endogenous TRα and TRβ). Details: species or system GH3-TRE-Luc (rat pituitary); GH3-TRE-Luc luciferase reporter, antagonist mode against 1 nM T3, loss of signal, qHTS. Conditions: read-out: Average AC50 (uM) GH3-TRE-Antag, antagonist mode, 1 nM T3, no GH3 cytotoxicity hit.
Consider `O=C1c2ccccc2C(=O)C1(O)O` [Ninhydrin], for which the AC50 came to 80 µM. For `NC1=NCC2c3ccccc3Cc3ccccc3N12` (stereo not drawn) [Epinastine hydrochloride] the value was 27.1 µM; for `C[C@@H]1C[C@H]2[C@@H]3CCC4=CC(=O)C=C[C@]4(C)[C@@]3(Cl)[C@@H](O)C[C@]2(C)[C@@]1(OC(=O)c1ccco1)C(=O)CCl` [Mometasone furoate], 16.9 µM. Regarding `CCCCC[C@H](O)/C=C/[C@H]1[C@H](O)CC(=O)[C@@H]1C/C=C\CCCC(=O)O` [Dinoprostone], the AC50 stood at 4.68 µM. The value for `OCc1c[nH]c2ccccc12` [Indole-3-carbinol] was 58.4 µM; that for `CC/C=C\CC/C=C/C(OCC)OCC` [(2E,6Z)-1,1-diethoxynona-2,6-diene] was 61.1 µM; that for `c1ccc2c(c1)[nH]c1cnccc12` [Norharman] was 45.1 µM.

Take `CC[C@H](NC(=O)c1cc(F)ccc1NS(=O)(=O)c1cccc2cccnc12)c1ccccc1` [AVE3295]: the AC50 was found to be 56.9 µM.

For the molecule `O=C1OC(OC(=O)c2cccnc2Nc2cccc(C(F)(F)F)c2)c2ccccc21` (stereo not drawn) [Talniflumate], the AC50 was 9.92 µM. The value for `CN(C)C(=O)Nc1ccc(Oc2ccc(Cl)cc2)cc1` [Chloroxuron] was 64.2 µM; that for `CC1(C)CC/C(=C\c2ccc(Cl)cc2)C1(O)Cn1cncn1` (stereo not drawn) [Triticonazole] was more than 90 µM; that for `CC(C)c1cccc(C(C)C)c1N1C(=O)c2ccc(O)cc2C1=O` [5HPP-33] was 5.01 µM. The value for `CCOc1cc(N)c(Cl)cc1C(=O)NCC1CN(Cc2ccc(F)cc2)CCO1` (stereo not drawn) [Mosapride citrate] was 43.4 µM; that for `CCCCCOC(=O)COc1cc(N2C(=O)C3=C(CCCC3)C2=O)c(F)cc1Cl` [Flumiclorac-pentyl] was 52.5 µM; that for `O=C(O)c1cc(Cl)cc(Cl)c1O` [3,5-Dichlorosalicylic acid] was 68.6 µM. With `CCCCCCCCCCC(=O)O` [Undecanoic acid], the AC50 came out at 60.2 µM.

For the molecule `C[C@]12CC[C@H](O)CC1=CC[C@@H]1[C@@H]2CC[C@]2(C)C(=O)CC[C@@H]12` [Dehydroepiandrosterone], the AC50 is more than 50 µM.

Take `CC/C=C\CCOC(=O)c1ccccc1` [(3Z)-Hex-3-en-1-yl benzoate]: the AC50 came to 73.9 µM. `Brc1ccc(Oc2ccccc2)cc1` [p-Bromodiphenyl ether]: the AC50 was 44.7 µM.

As for `CCCCC(CC)COC(=O)/C=C/c1ccc(OC)cc1` (stereo not drawn) [2-Ethylhexyl trans-4-methoxycinnamate], the AC50 is more than 90 µM. Take `C#C[C@]1(O)CC[C@H]2[C@@H]3CCc4cc(O)ccc4[C@H]3CC[C@@]21C` [17alpha-Ethinylestradiol]: the AC50 turned out to be 16.2 µM. For the molecule `CC(C)(c1ccc(O)cc1)c1ccc(O)cc1` [BPA, bisphenol A], the AC50 worked out at 66.6 µM. The value for `Cc1cc(C(C)(C)C)c(O)c(C)c1Cn1c(=O)n(Cc2c(C)cc(C(C)(C)C)c(O)c2C)c(=O)n(Cc2c(C)cc(C(C)(C)C)c(O)c2C)c1=O` [Cyanox CY 1790] was 66.5 µM; that for `CC[C@@H]1/C=C(\C)C[C@H](C)C[C@H](OC)[C@H]2O[C@@](O)(C(=O)C(=O)N3CCCC[C@H]3C(=O)O[C@H](/C(C)=C/[C@@H]3CC[C@H](Cl)[C@H](OC)C3)[C@H](C)[C@@H](O)CC1=O)[C@H](C)C[C@@H]2OC` [Pimecrolimus] was 16 µM.

In the case of `NC(N)=NCc1cccc(I)c1` [3-Iodobenzylguanidine hemisulfate], the AC50 came out at 16.3 µM. The value for `CC[C@H](C)[C@@H](C(=O)O)n1sc2ccccc2c1=O` [(2S,3S)-3-Methyl-2-(3-oxo-1,2-benzothiazol-2(3H)-yl)pentanoic acid] was more than 90 µM. For `N#CC(c1ccc(Cl)cc1)c1c(Cl)cc(-n2ncc(=O)[nH]c2=O)cc1Cl` (stereo not drawn) [Diclazuril] the value was 4.7 µM; for `CCCCCCCCCCO[C@@H]1O[C@H](CO)[C@@H](O)[C@H](O)[C@H]1O` [Decyl beta-D-glucopyranoside], 68.4 µM; for `Cc1ccc(Nc2nccc(N(C)c3ccc4c(C)n(C)nc4c3)n2)cc1S(N)(=O)=O` [Pazopanib], 14 µM.

For the molecule `O=C(O)C1=NN(c2ccc(S(=O)(=O)O)cc2)C(=O)C1N=Nc1ccc(S(=O)(=O)O)cc1` (stereo not drawn) [FD&C Yellow 5], the AC50 is 6.01e-06 µM.

For the molecule `COc1nc(N)nc2c1ncn2[C@@H]1O[C@H](CO)[C@@H](O)[C@@H]1O` [Nelarabine], the AC50 was 25.2 µM.

As to `CCCCCCCCCCCCCCC(Br)C(=O)O` (stereo not drawn) [2-Bromohexadecanoic acid], the AC50 turned out to be 53.6 µM.

Turning to `C=CCCCCCCCCC(=O)O` [10-Undecenoic acid], the AC50 came out at 43.6 µM. For `CC1(C)NC(=O)N(c2ccc([N+](=O)[O-])c(C(F)(F)F)c2)C1=O` [Nilutamide], the AC50 stood at 38.5 µM.

As to `C[C@]12CCC(=O)C=C1C=C[C@@H]1[C@@H]2CC[C@@]2(C)[C@H]1CC[C@@]21CCC(=O)O1` [Canrenone], the AC50 was found to be 34.1 µM. For `COCC(C)N(C(=O)CCl)c1c(C)csc1C` (stereo not drawn) [Dimethenamid] the value was more than 50 µM. For `O=S(=O)(O)c1ccccc1/C=C/c1ccc(-c2ccc(/C=C/c3ccccc3S(=O)(=O)O)cc2)cc1` [Disodium 4,4'-bis(2-sulfostyryl)biphenyl], the AC50 was 26.4 µM. The value for `CC(Cc1ccc(C(C)(C)C)cc1)CN1C[C@@H](C)O[C@@H](C)C1` (stereo partly drawn) [(2R,6S)-Fenpropimorph] was 47.3 µM; that for `CC(C)CC(=O)C1C(=O)c2ccccc2C1=O` [2-Isovaleryl-1,3-indanedione] was 77.1 µM.
